Measured values from PubChem BioAssay (EPA / NIEHS).
Activity calls are given as the source filed them. How the source made its calls: active means hit-call score of the fitted dose curve at least 0.9, where 1 is the maximum; inactive means score below 0.9.

What was measured:
Conditions in all cases: mRNA level, 48 h; actives raise or lower the signal
[1] = read-out: Cytochrome P450 4A22 (Homo sapiens) (UniProt Q5TCH4); assay: LTEA_HepaRG_CYP4A22: Life Technologies and Expression Analysis (LTEA) Assay for Cytochrome P450 4A22 (CYP4A22) using HepaRG (AID 2283495)
How it was run: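 Gene expression measured by qRT-PCR against three housekeeping genes (ACTB, GAPDH, POLR2A), with gain or loss fitted relative to 0.5% DMSO vehicle. HepaRG cultures received 48 h chemical treatment, top concentration 100 uM, half-log steps, duplicate wells.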

[2] = read-out: Cytochrome P450 7A1 (Homo sapiens) (UniProt P22680); assay: LTEA_HepaRG_CYP7A1: Life Technologies and Expression Analysis (LTEA) Assay for Cytochrome P450 7A1 (CYP7A1) using HepaRG (AID 2283496)
How it was run: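 Using 0.5% DMSO as vehicle and baseline, chemicals were tested in duplicate over an 8-point range from 100 uM on HepaRG cells for 48 h; qRT-PCR signals were normalised to ACTB, GAPDH and POLR2A.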

[3] = read-out: Glutathione S-Transferase (GSTA2), GSTA2 (gene 2939); assay: LTEA_HepaRG_GSTA2: Life Technologies and Expression Analysis (LTEA) Assay for Glutathione S-Transferase (GSTA2) using HepaRG (AID 2283497)
How it was run: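 qRT-PCR readout of GSTA2 transcript, normalized to three housekeeping genes, fitted bidirectionally against 0.5% DMSO baseline. Differentiated HepaRG cells received compound for 48 h at 8 concentrations (top 100 uM, half-log steps).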

[4] = read-out: Glutamate-cysteine ligase catalytic (GCLC), GCLC (gene 2729); assay: LTEA_HepaRG_GCLC: Life Technologies and Expression Analysis (LTEA) Assay for Glutamate-cysteine ligase catalytic (GCLC) using HepaRG (AID 2283498)
How it was run: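 HepaRG, 48 h exposure, 8-pt half-log series from 100 uM, 0.5% DMSO vehicle; TaqMan qRT-PCR for GCLC mRNA, housekeeping-normalized; bidirectional curve fit vs DMSO baseline.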

[5] = read-out: growth arrest and DNA damage 45 (GADD45G), GADD45G (gene 10912); assay: LTEA_HepaRG_GADD45G: Life Technologies and Expression Analysis (LTEA) Assay for growth arrest and DNA damage 45 (GADD45G) using HepaRG (AID 2283499)
How it was run: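 GADD45G transcript level by qRT-PCR (housekeeping-normalized: ACTB, GAPDH, POLR2A) after 48 h chemical treatment of a single HepaRG lot in serum-free induction medium; eight-point half-log series up to 100 uM in 0.5% DMSO, duplicates, up- or down-regulation scored.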

[6] = read-out: Glutamate-cysteine ligase regulatory (GCLM), GCLM (gene 2730); assay: LTEA_HepaRG_GCLM: Life Technologies and Expression Analysis (LTEA) Assay for Glutamate-cysteine ligase regulatory (GCLM) using HepaRG (AID 2283500)
How it was run: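 In this multiplexed HepaRG gene-expression assay, GCLM mRNA change after 48 h treatment (8 concentrations, max 100 uM) was scored against DMSO by bidirectional curve fitting.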

[7] = read-out: Glutathione S-transferase M3 (GSTM3), GSTM3 (gene 2947); assay: LTEA_HepaRG_GSTM3: Life Technologies and Expression Analysis (LTEA) Assay for Glutathione S-transferase M3 (GSTM3) using HepaRG (AID 2283501)
How it was run: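 GSTM3 transcript levels came from Fluidigm TaqMan qRT-PCR normalized to three housekeeping genes, fitted in both directions against DMSO. HepaRG cultures received chemicals for 48 h in serum-free induction medium (0.5% DMSO), 8 half-log concentrations up to 100 uM, duplicate.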

[8] = read-out: Heat shock 70 kDa protein 1 (HSPA1A), gene 3303; assay: LTEA_HepaRG_HSPA1A: Life Technologies and Expression Analysis (LTEA) Assay for Heat shock 70 kDa protein 1 (HSPA1A) using HepaRG (AID 2283502)
How it was run: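 An oxidative-stress marker readout: HepaRG cells treated 48 h in duplicate with an eight-point series (highest 100 uM) had HSPA1A mRNA quantified by TaqMan qRT-PCR. Activity was fitted in both directions using 0.5% DMSO as baseline.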

[9] = read-out: Hypoxia-inducible factor 1-alpha (Homo sapiens) (UniProt Q16665); assay: LTEA_HepaRG_HIF1A: Life Technologies and Expression Analysis (LTEA) Assay for Hypoxia-inducible factor 1 (HIF1A) Trancription factor using HepaRG (AID 2283503)
How it was run: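 Gain- or loss-of-signal HIF1A mRNA changes are fitted against a DMSO baseline. HepaRG cultures receive eight concentrations, highest 100 uM, for 48 h in serum-free induction medium with 0.5% DMSO.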

[10] = read-out: 3-Hydroxy-3-Methylglutaryl-CoA Synthase 2 (HMGCS2), HMGCS2 (gene 3158); assay: LTEA_HepaRG_HMGCS2: Life Technologies and Expression Analysis (LTEA) Assay for 3-Hydroxy-3-Methylglutaryl-CoA Synthase 2 (HMGCS2) using HepaRG (AID 2283504)
How it was run: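 Readout is HMGCS2 transcript by qRT-PCR, housekeeping-normalised (ACTB/GAPDH/POLR2A) and fitted bidirectionally against 0.5% DMSO. Differentiated HepaRG cells received chemicals 48 h, duplicate wells, eight half-log concentrations topping at 100 uM.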

HGF (gene 3082) = assay: LTEA_HepaRG_HGF: Life Technologies and Expression Analysis (LTEA) Assay for Hepatocyte Growth Facto (HGF) using HepaRG (AID 2283505)
How it was run: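 HGF transcript was quantified by TaqMan qRT-PCR against three housekeeping genes after 48 h treatment of HepaRG cells. Exposure ran in duplicate over eight half-log steps topping at 100 uM in 0.5% DMSO vehicle.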

[11] = read-out: Insulin Like Growth Factor 1 (IGF1), IGF1 (gene 3479); assay: LTEA_HepaRG_IGF1: Life Technologies and Expression Analysis (LTEA) Assay for Insulin Like Growth Factor 1 (IGF1) using HepaRG (AID 2283506)
How it was run: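 Endpoint: IGF1 mRNA change by qRT-PCR, housekeeping-normalized, fitted bidirectionally relative to 0.5% DMSO vehicle. Human HepaRG cells were treated 48 h in serum-free induction medium, eight half-log concentrations topping at 100 uM.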

[12] = read-out: Intercellular Adhesion Molecule 1 (ICAM1), ICAM1 (gene 3383); assay: LTEA_HepaRG_ICAM1: Life Technologies and Expression Analysis (LTEA) Assay for Intercellular Adhesion Molecule 1 (ICAM1) using HepaRG (AID 2283507)
How it was run: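 ICAM1 transcript levels measured by qRT-PCR, normalized to three housekeeping genes (ACTB, GAPDH, POLR2A), after 48 h chemical exposure of HepaRG cells. Duplicate eight-point half-log series from 100 uM in 0.5% DMSO; gain or loss fitted against vehicle.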

[13] = read-out: Insulin-like growth factor-binding protein 1 (IGFBP1), IGFBP1 (gene 3484); assay: LTEA_HepaRG_IGFBP1: Life Technologies and Expression Analysis (LTEA) Assay for Insulin-like growth factor-binding protein 1 (IGFBP1) using HepaRG (AID 2283508)
How it was run: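 Read-out is qRT-PCR transcript level normalized to three housekeeping genes, fitted in both directions against 0.5% DMSO. Differentiated HepaRG cells received eight half-log concentrations (top 100 uM) in duplicate for 48 h in serum-free induction medium.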

[14] = read-out: Interleukin 6 (IL6), IL6 (gene 3569); assay: LTEA_HepaRG_IL6: Life Technologies and Expression Analysis (LTEA) Assay for Interleukin 6 (IL6) using HepaRG (AID 2283509)
How it was run: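 qRT-PCR read-out of IL6 transcript, normalized to three housekeeping genes, after 48 h chemical exposure of HepaRG cells; 8-point half-log series, top 100 uM, 0.5% DMSO vehicle. Bidirectional curve fitting against DMSO baseline.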

[15] = read-out: Interleukin 6 Receptor (IL6R), IL6R (gene 3570); assay: LTEA_HepaRG_IL6R: Life Technologies and Expression Analysis (LTEA) Assay for Interleukin 6 Receptor (IL6R) using HepaRG (AID 2283510);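 on AC50: differentiated human HepaRG liver cells in serum-free induction medium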
How it was run: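 In this HepaRG screen, test chemicals act on cells for 48 h at up to 100 uM (eight half-log points, duplicate wells). IL6R expression is quantified by qRT-PCR after normalization to ACTB, GAPDH and POLR2A, with DMSO as baseline.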

[16] = read-out: Potassium channel subfamily K member 1 (KCNK1), KCNK1 (gene 3775); assay: LTEA_HepaRG_KCNK1: Life Technologies and Expression Analysis (LTEA) Assay for Potassium channel subfamily K member 1 (KCNK1) using HepaRG (AID 2283511)
How it was run: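 HepaRG, 48 h exposure, 8-pt half-log series top 100 uM, 0.5% DMSO vehicle, duplicates. Readout: KCNK1 transcript by qRT-PCR (Fluidigm array), housekeeping-normalized; bidirectional curve fit relative to DMSO baseline.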

[17] = read-out: Keratin 19 (KRT19), KRT19 (gene 3880); assay: LTEA_HepaRG_KRT19: Life Technologies and Expression Analysis (LTEA) Assay for Keratin 19 (KRT19) using HepaRG (AID 2283512)
How it was run: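 KRT19 transcript measured by TaqMan qRT-PCR, referenced to three housekeeping genes, after HepaRG cells received test chemicals for 48 h. Eight half-log concentrations, top 100 uM, 0.5% DMSO vehicle; increases and decreases both fitted.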

[18] = read-out: JUN Transcription Factor, JUN (gene 3725); assay: LTEA_HepaRG_JUN: Life Technologies and Expression Analysis (LTEA) Assay for JUN Transcription Factor using HepaRG (AID 2283513)
How it was run: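 Gene-expression endpoint: JUN mRNA (qRT-PCR, normalized to three reference genes) in HepaRG cultures treated 48 h with chemicals, duplicate wells, 100 uM maximum with half-log dilutions; bidirectional fitting relative to 0.5% DMSO.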

[19] = read-out: Lipase C (LIPC), LIPC (gene 3990); assay: LTEA_HepaRG_LIPC: Life Technologies and Expression Analysis (LTEA) Assay for Lipase C (LIPC) using HepaRG (AID 2283514)
How it was run: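 HepaRG, 48 h exposure, 8-pt half-log series from 100 uM in 0.5% DMSO, duplicates. Readout: LIPC mRNA by Fluidigm qRT-PCR, housekeeping-normalized (ACTB/GAPDH/POLR2A). Gain or loss fitted bidirectionally against DMSO baseline.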

Measured: AC50

Chain of Hypoxia-inducible factor 1-alpha (Homo sapiens) (Q16665 whole entry, looked up): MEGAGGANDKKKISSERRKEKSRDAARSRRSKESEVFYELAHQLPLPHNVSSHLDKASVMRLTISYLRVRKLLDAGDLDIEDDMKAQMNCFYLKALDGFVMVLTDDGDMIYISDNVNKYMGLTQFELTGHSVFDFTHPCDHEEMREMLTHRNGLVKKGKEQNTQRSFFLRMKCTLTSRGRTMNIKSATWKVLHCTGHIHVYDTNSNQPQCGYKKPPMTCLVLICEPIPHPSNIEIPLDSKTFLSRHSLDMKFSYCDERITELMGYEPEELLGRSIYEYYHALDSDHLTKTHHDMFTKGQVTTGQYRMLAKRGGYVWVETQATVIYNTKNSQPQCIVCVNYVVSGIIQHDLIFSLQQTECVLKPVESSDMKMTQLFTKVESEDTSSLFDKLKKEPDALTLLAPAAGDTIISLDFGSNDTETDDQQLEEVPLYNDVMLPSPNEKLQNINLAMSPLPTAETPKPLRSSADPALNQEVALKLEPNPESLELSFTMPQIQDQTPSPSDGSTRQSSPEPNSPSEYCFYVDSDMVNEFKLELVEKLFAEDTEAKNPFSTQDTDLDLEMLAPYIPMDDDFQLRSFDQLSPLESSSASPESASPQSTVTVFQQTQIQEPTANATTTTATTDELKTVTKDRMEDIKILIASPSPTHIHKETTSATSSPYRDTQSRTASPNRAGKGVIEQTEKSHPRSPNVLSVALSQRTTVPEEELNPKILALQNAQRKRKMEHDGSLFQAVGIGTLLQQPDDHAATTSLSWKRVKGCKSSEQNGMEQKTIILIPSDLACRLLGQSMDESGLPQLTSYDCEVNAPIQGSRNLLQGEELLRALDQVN

O=C(O)Cn1c(=O)n(Cc2ccc(Br)cc2F)c(=O)c2ccc(Cl)cc21
active: [17] 50 µM
inactive: all other assays above

CCCCCc1ccc(N)cc1
inactive: all assays above

O=c1[nH]sc2ccccc12
inactive: all assays above

Oc1ccccc1
inactive: all assays above

CCCCCCCCCC(=O)O
inactive: all assays above

CC(C)(C)c1cc(/C=C2\SC(N)=NC2=O)cc(C(C)(C)C)c1O
inactive: [1] | [6] | [7] | [8] | [15] | [16] | [17] | [19]
active: [2] 25.2 µM | [3] 91.4 µM | [4] 14.5 µM | [5] 21.5 µM | [9] 68.8 µM | [10] 50 µM | HGF (gene 3082) 24.5 µM | [11] 93.3 µM | [12] 29.9 µM | [13] 85.1 µM | [14] 29.8 µM | [18] 66.6 µM

CC(C)(c1cc(Br)c(O)c(Br)c1)c1cc(Br)c(O)c(Br)c1
active: [3] 72.4 µM | [4] 78 µM | [8] 88.6 µM | [9] 74 µM | [10] 89.2 µM | [11] 77 µM | [12] 74.5 µM | [13] 69.1 µM | [14] 75.5 µM | [18] 94.7 µM
inactive: [1] | [2] | [5] | [6] | [7] | HGF (gene 3082) | [15] | [16] | [17] | [19]

CCN(Cc1cccc(S(=O)(=O)O)c1)c1ccc(C(=C2C=CC(=[N+](CC)Cc3cccc(S(=O)(=O)O)c3)C=C2)c2ccccc2S(=O)(=O)[O-])cc1
inactive: all assays above

CCCCCCCCOc1ccc(C(=O)c2ccccc2)c(O)c1
inactive: all assays above

CC(C)(C)c1csc(-c2cc3cc(OCc4ccccc4CC(=O)O)ccc3o2)n1
active: [1] 23.3 µM | [2] 22.5 µM | [3] 31.9 µM | [4] 77.2 µM | [5] 12.1 µM | [6] 85.4 µM | [7] 37.7 µM | [8] 78 µM | [9] 87.3 µM | [10] 31.6 µM | [11] 12.4 µM | [13] 32.2 µM | [14] 81.3 µM | [15] 50 µM | [18] 78.9 µM | [19] 25.1 µM
inactive: HGF (gene 3082) | [12] | [16] | [17]

Cc1cc(F)ccc1-c1cc(N2CC[C@@H](O)[C@H]2CO)ncc1N(C)C(=O)C(C)(C)c1cc(C(F)(F)F)cc(C(F)(F)F)c1
inactive: [7] | HGF (gene 3082) | [15] | [16] | [17]
active: [1] 16.4 µM | [2] 20 µM | [3] 10.4 µM | [4] 75.4 µM | [5] 20.1 µM | [6] 46.7 µM | [8] 70.1 µM | [9] 74.6 µM | [10] 19.7 µM | [11] 17.3 µM | [12] 22.4 µM | [13] 70.5 µM | [14] 48.6 µM | [18] 74.8 µM | [19] 18.6 µM
